Molecules are shown by their SMILES. About 2,900 (47%) of roughly 6,200 compounds were called active. No stated cut-off is given here; in the data, active means inhibition above about 50%; inactive means the rest. So high a share suggests a set chosen from earlier hits. The list shows a part of the results.

A short description of this experiment: Mycobacterium tuberculosis growth inhibition, primary screen (AID 1259343). As to conditions: inhibition: at 10 µM, active compounds read high; outcome: 10 uM.
For orientation: inhibition means the drop in the measured response relative to a control, in per cent. As to `COc1ccc2c(=O)c(Oc3ccc(Cl)cc3)coc2c1`, the inhibition is 0.4% (inactive).

Regarding `CC(=O)Oc1ccc2c(=O)c(-c3ccc4c(c3)OCCO4)c(C)oc2c1OC(C)=O`, the inhibition was 26.1% (inactive).

As to `C=CCN(Cc1ccc(Cl)s1)C(=O)CSc1nnc(-c2ccc(C)cc2)o1`, the inhibition was 21.2% (inactive).

With `CCCc1cnc(-c2ccc(C)c3ncccc23)nc1`, the inhibition was 8.84% (inactive).

In the case of `COc1ccc(C=NOCc2ccc(Cl)c(Cl)c2)c(OC)c1`, the inhibition is 32.8% (inactive).

Consider `CC(=O)c1ccc(C(=O)N2CCC(C(=O)Nc3cccc(-c4ccco4)c3)CC2)s1`, for which the inhibition was 92.1% (active).

In the case of `COc1ccc(CN2CCN(c3ncnc4c3cnn4-c3ccccc3)CC2)cc1F`, the inhibition is 82.1% (active).

As to `CC12CCC(CC1=NNc1nc3ccccc3o1)C2(C)C` (stereo not given), the inhibition is 83.6% (active).

As to `COc1ccc(CNC(=O)c2ccc(Br)cn2)cc1`, the inhibition is 14.4% (inactive).

In the case of `CSCCC(=O)N1CCCC(C(=O)Nc2ccc(-c3cccc(F)c3)cc2)C1` (stereo not given), the inhibition was 36.2% (inactive).

`N#Cc1cccnc1N1CCC(CCc2ccc(O)cc2)CC1`: the inhibition was 93.1% (active).

`COc1cc(C=Cc2ccc3ccccc3n2)cc(Br)c1O`: the inhibition was 73.5% (active).

Consider `Cc1cc(N)n(-c2cc(C(F)(F)F)ccc2Cl)n1`, for which the inhibition is 0.14% (inactive).

Turning to `CCc1cc(=O)[nH]c(-n2nc(C)cc2NC(=O)c2cccc(C)c2)n1`, the inhibition is 101% (active).

On to `Cc1nn(-c2ccccc2)c(N)c1N=Nc1cccc(Cl)c1`, for which the inhibition is 56% (active).

On to `CSCCC(=O)N1CCC(C(=O)Nc2cccc(-c3cccc(Cl)c3)c2)CC1`, for which the inhibition was 88% (active).

Consider `COc1ccc(-c2nc(CNc3ccc(C)c(F)c3)no2)cc1`, for which the inhibition is 91.5% (active).

Take `Cc1ccc2c(c1)-c1c(s[s+]c1SCC(=O)c1ccccc1)C(C)(C)N2`: the inhibition is 18.9% (inactive).

Take `O=C(NCCc1ccc(C(F)(F)F)cc1)NCCc1cccs1`: the inhibition was 31.3% (inactive).

Take `CCCc1cc(=O)[nH]c(-n2nc(C)cc2NC(=O)c2ccc(OC)c(OC)c2)n1`: the inhibition is 102% (active).

Consider `N#Cc1ccc(S(=O)(=O)NC(=O)c2sccc2C2CC2)cc1`, for which the inhibition was 67.6% (active).

Take `CC(C)C1Oc2ccccc2C2CC(c3ccccc3)=NN21` (stereo not given): the inhibition is 63.4% (active).

On to `O=C(CSC1=NCCS1)N1c2ccccc2Sc2ccccc21`, for which the inhibition was 27.6% (inactive).

For the compound `COC(=O)c1cccc(OC(=O)c2cc3c(s2)CCCC3)c1`, the inhibition was 22% (inactive).

On to `Cc1cc(NC(=O)COC(=O)c2ccoc2)ccc1Br`, for which the inhibition is 68.6% (active).

For the compound `O=c1cc(-c2c(F)c(F)c(F)c(F)c2F)oc2c(F)c(F)c(F)c(F)c12`, the inhibition was 100% (active).

On to `CC(C)(C)n1ncc(NCC2CCCc3ccccc32)c(Cl)c1=O` (stereo not given), for which the inhibition is 22.4% (inactive).

In the case of `O=C(NCCOc1cc(N2CCCCC2)ncn1)Nc1ccccc1Cl`, the inhibition is 56% (active).

Turning to `c1csc(-c2noc(CN3CCc4sccc4C3)n2)c1`, the inhibition was 46.9% (inactive).

For `Cc1cc2n(c1)CCn1c(C)ccc1-2`, the inhibition was -18.7% (inactive).

In the case of `Brc1cc(CNC2C3CCCC2CN(C2CC2)C3)cs1` (stereo not given), the inhibition was 23.7% (inactive).

As for `O=C(NCC1CCCC1)n1ccnc1`, the inhibition was 79.2% (active).

For the compound `CC1=Nn2cc(-c3ccccc3)nc2SC1c1ccccc1` (stereo not given), the inhibition was 20.8% (inactive).

`CC(NC(=O)c1ccc(Br)o1)C1CC2CCC1C2` (stereo not given): the inhibition was 37.7% (inactive).

As for `CN(CCCC(=O)Nc1ccc2[nH]c(=S)oc2c1)C(=O)OC(C)(C)C`, the inhibition was 73.7% (active).

As to `CC(NC(=O)C1=NNC(=O)CC1)C1CC2CCC1C2` (stereo not given), the inhibition is 27.1% (inactive).

On to `Cn1ccnc1Sc1nc(-c2ccccn2)nc2scc(-c3ccccc3)c12`, for which the inhibition was 77.2% (active).

Take `Cc1ccc(Cl)cc1Nc1ncccc1C(=O)N[C@H]1C[C@H]2CC[C@@H]1C2`: the inhibition was 9.89% (inactive).

Turning to `Clc1ccc(-c2nnc(CSc3nncs3)o2)cc1`, the inhibition is 97.2% (active).

As to `Cc1ccccc1CNCc1cn(-c2ccccc2)nc1-c1ccc2c(c1)OCO2`, the inhibition was 60.9% (active).

As to `CC(C)(C)c1noc(COc2ccc(O)cc2)n1`, the inhibition is 39.8% (inactive).

For the compound `CCCn1nc(C(=O)NC(C)c2nnc3n2CCC3)ccc1=O` (stereo not given), the inhibition is 3.57% (inactive).

In the case of `COc1ccc(N2C(=O)C3N=NN(Cc4cc(C)ccc4C)C3C2=O)cc1Cl` (stereo not given), the inhibition was -29.4% (inactive).

For the compound `O=C(COc1ccc([N+](=O)[O-])cc1)NCC1CCCCC1`, the inhibition is -9.56% (inactive).

On to `COc1ccc(/C=C2\C=C(c3ccccc3)N(c3ccc4ccccc4c3)C2=O)cc1`, for which the inhibition was 74.9% (active).

Take `CCc1ccc(C(=O)Nc2ncc(C)s2)s1`: the inhibition was 62.1% (active).

As for `CN(CC1COc2ccccc2O1)C(=O)NCCc1ccsc1` (stereo not given), the inhibition was -41.3% (inactive).

As to `N#Cc1cccc(NC(=O)c2cc(Cl)c3c(c2)OCCCO3)c1`, the inhibition is 56.4% (active).

Turning to `Cc1ccc2oc(-c3ccc(C)c(N)c3)nc2c1`, the inhibition is 37.6% (inactive).

As to `Cc1ccc(C(=O)N2CCCN(C(=O)OC(C)(C)C)CC2)cc1S(C)(=O)=O`, the inhibition was 74.7% (active).

Regarding `N#Cc1c(SCc2ccccc2)n[nH]c1-c1cccs1`, the inhibition is 37.8% (inactive).

For `Oc1c(C(c2ccc(C(F)(F)F)cc2)N2CCOCC2)ccc2cccnc12` (stereo not given), the inhibition is 104% (active).

As to `CCOC(=O)c1c(C)[nH]c(N=Nc2ccc3c(c2)OCO3)c1C`, the inhibition is 104% (active).

Take `O=S(=O)(Nc1nc2ccccc2s1)c1ccccc1`: the inhibition is 57.6% (active).

As for `Cc1nnc(SCc2ccc(C(=O)NCc3ccncc3)cc2)n1-c1ccc(F)cc1`, the inhibition was -8.13% (inactive).

Turning to `Cc1cc(N2CCCCC2)nc(Nc2ccc(NS(=O)(=O)c3ccc4nc(C)sc4c3)cc2)n1`, the inhibition is 25.5% (inactive).

In the case of `CN(Cc1nc(COc2ccccc2)no1)CC1(c2ccccc2)CC1(C)C` (stereo not given), the inhibition is 42.2% (inactive).

Take `CCOc1ccc(NC(=O)c2cncc(Br)c2)cc1F`: the inhibition is 44.8% (inactive).

As to `CCC(=NNc1ccnc2cc(Cl)ccc12)c1ccccc1`, the inhibition is 93.9% (active).

Take `Cc1cc(Cl)ccc1OCC(O)CN1CCN(c2ccccc2)CC1` (stereo not given): the inhibition is 51.6% (active).

As for `O=C(NCCNc1cccc(C(F)(F)F)n1)c1ccc(O)cc1`, the inhibition was 73.2% (active).

As for `O=C(C=Cc1cccs1)NC1CCCC1`, the inhibition is 21.5% (inactive).

Turning to `O=c1ccc2ccc(O)cc2o1`, the inhibition was 74% (active).

As for `CCc1cc(=O)[nH]c(-n2nc(C)cc2NC(=O)c2ccco2)n1`, the inhibition is 100% (active).

Take `O=S(=O)(c1ccc(Cl)s1)N1CCN(c2ccnc3cc(Cl)ccc23)CC1`: the inhibition was 9.81% (inactive).

Turning to `CN(CC1CCCCO1)C(=O)c1cc(COc2cncc(Cl)c2)on1` (stereo not given), the inhibition was 95.4% (active).

For the compound `CCCC(C)(C)NC(=O)c1nnn(-c2ccc(F)cc2)c1C`, the inhibition is 16.4% (inactive).

As to `O=C1CCCN1CCC1CCN(Cc2nc(-c3ccc(Cl)cc3)no2)CC1`, the inhibition is 74% (active).

`CCc1cc(-c2n[nH]c(C)c2-c2nc3ccccc3s2)c(O)c(CN2CCN(C)CC2)c1O`: the inhibition was 10.5% (inactive).

Consider `O=S(=O)(Nc1ccc(F)c(F)c1F)c1ccc(Cl)cc1F`, for which the inhibition is 79.2% (active).

With `O=C1CCC(C(=O)Nc2ccc(Oc3ccccc3)cc2)N1` (stereo not given), the inhibition was 29.5% (inactive).

As to `Cc1ccc(C(C)C)cc1S(=O)(=O)NCc1ccco1`, the inhibition is -19.8% (inactive).

Turning to `CCN(CC)c1ccc(-c2n[nH]c(=S)o2)cc1`, the inhibition was -4.83% (inactive).

For the compound `Nc1ccc2oc(-c3cncc(Br)c3)nc2c1`, the inhibition was 7.61% (inactive).

In the case of `Cc1ccc(CNc2ncnc3[nH]ncc23)o1`, the inhibition is 99.6% (active).

Turning to `C=CCN=c1scc(-c2ccc(OC(F)F)cc2)n1N=Cc1ccc[nH]1`, the inhibition is 46.4% (inactive).

Turning to `COc1ccc(-c2nnc(SCC(=O)NC(C)(C)C)o2)cc1`, the inhibition is 38.2% (inactive).

As for `Fc1cccc(CNCC2CC(c3ccc(Cl)c(Cl)c3)=NO2)c1` (stereo not given), the inhibition was 57.1% (active).

Consider `CCOc1c(Br)cc(C=CC(=O)c2ccc(OC)cc2)cc1OC`, for which the inhibition is 14.3% (inactive).

For `COc1cc(OC)c2c(OC)c(-c3ccc4c(c3)OCO4)c(=O)oc2c1`, the inhibition is 70.6% (active).

As to `CCOc1ccc(OCCOc2ccc([N+](=O)[O-])cc2)cc1`, the inhibition was 26.5% (inactive).

`O=C(Nc1ncc(-c2ccccc2)s1)C1CSCCS1` (stereo not given): the inhibition was 95.8% (active).

Turning to `O=C1CC(=O)N2C(c3ccccc3)=CSC2(OCCS)N1` (stereo not given), the inhibition was -5.38% (inactive).

On to `c1ccc(CN2CCN(c3nc(-c4cccnc4)nc4ccccc34)CC2)cc1`, for which the inhibition was 26.4% (inactive).

In the case of `CC1CC(=NNc2nc3ccccc3s2)CC(C)(C)C1` (stereo not given), the inhibition was 23.3% (inactive).

As to `O=[N+]([O-])c1ccc(N2CCNCC2)cc1NC1C2CC3CC(C2)CC1C3` (stereo not given), the inhibition was 83.1% (active).

Consider `COc1ccc(Cl)cc1CN(C)C(=O)Nc1ccc(F)cc1F`, for which the inhibition was -16.8% (inactive).

On to `COc1cccc(C=CC(=O)c2ccc(N3CCCC3=O)cc2)c1OC`, for which the inhibition is 40% (inactive).

`CCCCN(C(=O)c1nc2nccc(C)n2n1)c1ccccc1`: the inhibition is -8.51% (inactive).

Regarding `COc1ccc(CN(C(=O)Nc2cccc(Cl)c2)C2CC2)cc1`, the inhibition is -5.25% (inactive).

For `CC1Cc2ccccc2N1Cc1cccc(C(N)=O)c1` (stereo not given), the inhibition is 25.1% (inactive).

Regarding `CCOC(=O)NCC(=O)N(Cc1ccc(C(F)(F)F)cc1)C1CC1`, the inhibition is -10.5% (inactive).

As to `O=C(/C=C/c1ccc([N+](=O)[O-])s1)Nc1ccc(F)cc1F`, the inhibition is 99.5% (active).

On to `COc1ccc(-c2ccc(NC(=O)c3cccnc3)c(C)c2)c(OC)c1OC`, for which the inhibition is 40.8% (inactive).

With `c1ccc(COC2CCN(CCOc3ccccc3)CC2)cc1`, the inhibition is 50.1% (active).

Take `CC(Oc1ccc(Cl)cc1Cl)c1nc(-c2ccncc2)no1` (stereo not given): the inhibition is 43.3% (inactive).

As for `Cc1ccc2c(Cl)cc(Cl)c(O)c2n1`, the inhibition was 47.9% (inactive).

As for `COCC(=O)Nc1ccc(-c2cc(OC)cc(OC)c2)cc1`, the inhibition was 88.7% (active).

Take `Fc1ccc(Nc2nnc(-c3ccc(Br)s3)o2)c(F)c1`: the inhibition is 87.9% (active).

Regarding `O=[N+]([O-])c1cnc(Nc2cccc(Cl)c2)c([N+](=O)[O-])c1`, the inhibition was 97.7% (active).

With `O=C(c1ccc2nonc2c1)N1CCCC2(CCCc3ccccc32)C1` (stereo not given), the inhibition is 23.2% (inactive).

With `COCCNc1ncnc2c1c(-c1ccccc1)cn2-c1cccc(Cl)c1`, the inhibition is 42.5% (inactive).

Consider `c1ccc(Nc2ccc(OCc3nn[nH]n3)cc2)cc1`, for which the inhibition is 10.5% (inactive).

As to `Clc1ccc(C=Nc2ccc3c(c2)OCO3)cc1`, the inhibition is 82.9% (active).

As for `O=C(CSc1nnc(SCC(=O)c2cccs2)s1)c1cccs1`, the inhibition was 96.8% (active).

For the origin of these results see PubChem BioAssay AID1259343 (VanderVen Lab, College of Veterinary Medicine, Cornell …, 2017).
